Compounds with a hit are over-represented: about 6.8% of the library has one in this group of screens.
Cy5 interf NS3h = Cy5 fluorescence interference, HCV helicase counter-screen; Cy5-dT15 DNA with NS3h; actives lie on both sides; signal over control mean, under 1 quenches; fluorescence interference ratio at 100 µM; 6% of 16,000 active; AID 720488;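 active = compound fluorescence over control fluorescence at most 0.8, a quencher, or at least a set upper limit, an enhancer; inactive = ratio between 0.8 and the set upper limit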
HCV NS3h FP = hepatitis C NS3 helicase inhibition, primary screen. 1.6% of 16,000 active. inhibition, % at 100 µM. AID 687043. NS3h Cy5-dT15 DNA binding, fluorescence polarization;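 active = inhibition above the average over every tested compound plus 3 SD, cut at about 40% in these data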
NS3h confirm = confirmation of hepatitis C virus NS3 helicase inhibitors; shares compounds with HCV NS3h FP; NS3h binding to Cy5-dT15 DNA, fluorescence polarization; inhibition, % at 100 µM; 20% of 240 active; AID 720485;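 active = percent inhibition of 50% or more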
SSB FP counter = E. coli SSB-DNA binding inhibition, NS3h counter-screen; shares compounds with HCV NS3h FP; E. coli SSB binding Cy5-dT15, fluorescence polarization; inhibition, % at 100 µM; 40% of 240 active; AID 720486;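 active = inhibition of at least 50%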;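 also: displacers lower Cy5 polarization so higher inhibition means more SSB displaced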
Target sequence (P0AGE0 whole entry, looked up): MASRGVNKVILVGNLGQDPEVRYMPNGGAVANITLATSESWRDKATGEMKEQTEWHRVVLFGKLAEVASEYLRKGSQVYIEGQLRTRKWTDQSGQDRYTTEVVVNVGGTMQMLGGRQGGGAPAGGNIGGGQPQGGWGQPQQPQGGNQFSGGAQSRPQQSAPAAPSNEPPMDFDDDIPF
Cy5 SSB interf = enhances or quenches Cy5-DNA fluorescence with E. coli SSB | shares compounds with HCV NS3h FP | fluorescence interference ratio at 100 µM | AID 720487 | 8% of 240 active | Cy5-dT15/E. coli SSB fluorescence interference; actives lie on both sides;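 active = fluorescence interference ratio at or above 1.2, signal boosting, or at or below 0.8, signal quenching; inactive = ratio between 0.8 and 1.2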
Cy5 interf conf = Cy5 fluorescence interference, confirmation counter-screen; 44% of 240 active; shares compounds with HCV NS3h FP; fluorescence interference ratio at 100 µM, hits read low; Cy5-dT15 DNA/NS3h fluorescence interference counterscreen; AID 720489;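 active = fluorescence interference ratio at or below 0.8 quencher or at or above a set limitenhancer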
Of the large screens only hits and unclear results are named; the others gave an inactive call (follow-up assays come after a bar, where shown).

O=C(Oc1ccc(Cl)cc1)c1ccccc1	HCV NS3h FP 54 | NS3h confirm 50 | SSB FP counter 60 | Cy5 SSB interf inactive | Cy5 interf conf 1.2
O=C(O)CN1C(=O)/C(=C\c2cccc([N+](=O)[O-])c2O)SC1=S	HCV NS3h FP 44 | NS3h confirm inactive | SSB FP counter inactive | Cy5 SSB interf inactive | Cy5 interf conf 0.73
CC(C)(C)NC(=O)c1cc(-c2ccccc2)n(-c2ccccc2)n1	none
Cc1cc([N+](=O)[O-])ccc1-c1ccc(CO)o1	none
C=CCOc1ccccc1C=C1C(=O)NC(=S)NC1=O	HCV NS3h FP 56 | NS3h confirm inactive | SSB FP counter 107 | Cy5 SSB interf inactive | Cy5 interf conf inactive
Nc1nonc1-n1nnc(CN2CCOCC2)c1CN1CCOCC1	none
CC(CCC(=O)O)C1CCC2C3CC=C4CC(O)CCC4(C)C3CCC12C (configuration not stated)	none
Cc1cc(C)c(N2C(=O)NC(=O)/C(=C/c3ccc([N+](=O)[O-])o3)C2=O)c(C)c1	HCV NS3h FP 52 | NS3h confirm inactive | SSB FP counter 94 | Cy5 SSB interf inactive | Cy5 interf conf 0.75
O=C(Oc1ccc(-c2nc3ccccc3[nH]2)cc1)c1ccc(Cl)cc1	none
Cc1ccc(N2C(=O)C=CC2=O)cc1[N+](=O)[O-]	HCV NS3h FP 75 | NS3h confirm 61 | SSB FP counter inactive | Cy5 SSB interf inactive | Cy5 interf conf inactive
O=C(CCCN1C(=O)/C(=C\c2cccs2)SC1=S)Nc1ccccc1O	none
COc1ccc2c(Cl)c(C(=O)N3CCN(CCN4C(=O)c5cccc6cccc(c56)C4=O)CC3)sc2c1	none
CCOc1ccc(S(=O)(=O)N(CC(=O)Nc2ccc(C)cc2)c2ccc(C)cc2)cc1	none
COc1cc(OC)c(OC)cc1/C=C1/C(=O)NC(=O)N(c2ccccc2)C1=O	Cy5 interf NS3h 1.2, HCV NS3h FP 44 | NS3h confirm inactive | SSB FP counter inactive | Cy5 SSB interf inactive | Cy5 interf conf inactive
COc1cc(/C=C2\C(=O)NC(=O)N(c3cc(C)cc(C)c3)C2=O)cc([N+](=O)[O-])c1O	HCV NS3h FP 60 | NS3h confirm inactive | SSB FP counter 51 | Cy5 SSB interf inactive | Cy5 interf conf 0.74
Cc1ccc(C(=O)NCCC(C)C)cc1[N+](=O)[O-]	none
Cc1cc(C(=O)O)ccc1-n1c(C)ccc1C	Cy5 interf NS3h 1.4, HCV NS3h FP 101 | NS3h confirm 100 | SSB FP counter 108 | Cy5 SSB interf inactive | Cy5 interf conf inactive
C=CCNC(=O)CN(c1ccc(OC)c(Cl)c1)S(=O)(=O)c1ccccc1	none
C=CCOc1ccc(C=C2C(=O)NC(=S)NC2=O)cc1OC	HCV NS3h FP 82 | NS3h confirm 51 | SSB FP counter 92 | Cy5 SSB interf inactive | Cy5 interf conf 0.77
Cc1ccc([N+](=O)[O-])cc1N1C(=O)C=CC1=O	HCV NS3h FP 87 | NS3h confirm inactive | SSB FP counter inactive | Cy5 SSB interf inactive | Cy5 interf conf 0.76
CC(=O)Nc1ccc(N2C(=O)CSC23C(=O)Nc2ccccc23)cc1 (configuration not stated)	none
COc1ccc(OC)c(-c2nc(-c3ccccc3)c(-c3cccs3)[nH]2)c1	none
CN(C1=NC(=O)/C(=C\C=C\c2ccccc2)S1)c1ccc(O)cc1	HCV NS3h FP 52 | NS3h confirm inactive | SSB FP counter inactive | Cy5 SSB interf inactive | Cy5 interf conf 0.69
CCCCOc1ccc(NCN2C(=O)c3ccccc3C2=O)cc1	none
O=C(O)COc1ccccc1/C=N/NC(=O)C1COc2ccccc2O1 (configuration not stated)	none
COc1ccc(NC(=O)/C(C#N)=C\c2ccc(-c3ccc(C(=O)O)c(Cl)c3)o2)cc1	HCV NS3h FP 59 | NS3h confirm inactive | SSB FP counter inactive | Cy5 SSB interf inactive | Cy5 interf conf 0.75
COC(=O)c1cc(NC(=O)c2ccc(OCc3ccccc3)cc2)cc(C(=O)OC)c1	none
COc1ccc(C2CC(=O)C(C)(C)O2)cc1 (configuration not stated)	none
NS(=O)(=O)c1ccc(N=Cc2ccc[nH]2)cc1	none
COc1ccc(N2C(=O)NC(=O)/C(=C\c3ccc(O)c(Cl)c3)C2=O)cc1	HCV NS3h FP 47 | NS3h confirm inactive | SSB FP counter inactive | Cy5 SSB interf inactive | Cy5 interf conf 0.75
CCOC(=O)COc1ccc2oc(C)c(C(=O)OC(C)C)c2c1	none
COc1ccc(NC(=O)CSC(N)=O)cc1	none
CC1=NN(c2ccccc2)C(=O)C1/C=C1\C(=O)NC(=O)N(c2ccc(C)cc2)C1=O (configuration not stated)	none
O=C1/C(=C\c2ccc3c(c2)OCO3)SC(=S)N1c1cccc(C(F)(F)F)c1	none
O=C(NCCN1CCOCC1)c1cnn2c1NC(c1ccco1)CC2C(F)(F)F (configuration not stated)	none
CCOc1cc(/C=C2/SC(=S)N(C)C2=O)cc(Cl)c1OCCOc1ccc(Br)cc1	none
COc1ccc(-c2cc(C(F)(F)F)n3nc(C(=O)Nc4ccccc4C(F)(F)F)cc3n2)cc1	none
CC(=O)Nc1cccc(C(=O)/C=C/c2ccc(/C=C/C(=O)c3cccc(NC(C)=O)c3)cc2)c1	none
N/C(Cc1cccs1)=N/OC(=O)COc1ccccc1	none
COCCN1C(=O)/C(=C/c2ccc3c(c2)OCO3)SC1=S	none
Cc1ccc(N2C(=O)NC(=O)/C(=C\c3ccsc3)C2=O)cc1	Cy5 interf NS3h 1.2, HCV NS3h FP 55 | NS3h confirm inactive | SSB FP counter inactive | Cy5 SSB interf inactive | Cy5 interf conf 0.74
O=Cc1ccc(OCc2ccc([N+](=O)[O-])cc2)cc1	Cy5 interf NS3h 0.59, HCV NS3h FP 49 | NS3h confirm inactive | SSB FP counter inactive | Cy5 SSB interf inactive | Cy5 interf conf 0.7
C/C(=N/N=C1\NC(=O)C(CC(=O)Nc2ccc([N+](=O)[O-])cc2)S1)c1ccc(F)cc1 (configuration not stated)	none
CCOC(=O)c1ccccc1NC(=O)CN(c1ccc(C)c(Cl)c1)S(C)(=O)=O	none
O=C1CSC(=Nc2ccc(Br)cc2)N1	none
COC(=O)CN(c1cccc(Br)c1)S(C)(=O)=O	none
O=C(NCc1ccc(Cl)c(Cl)c1)c1ccc(Br)cc1	none
CC(=O)Oc1ccc(-c2cccc(C(=O)OC(C)C)c2)cc1	none
Cc1ccc(N2C(=O)C(Cl)=C(N3CCOCC3)C2=O)c(C)c1	none | NS3h confirm inactive | SSB FP counter inactive | Cy5 SSB interf inactive | Cy5 interf conf 0.76
CN(C)c1ccc(/C=C/C(=O)C2C(=O)CCC2=O)cc1	none
COc1cc(OC)c(C=C2C(=O)NC(=S)NC2=O)cc1Br	HCV NS3h FP 59 | NS3h confirm inactive | SSB FP counter inactive | Cy5 SSB interf inactive | Cy5 interf conf inactive
O=C(Nc1ccc(OCc2ccccc2)cc1)C(c1ccccc1)c1ccccc1	none
O=C(Nc1ccccc1O)c1ccc2c(c1)C(=O)N(c1cccc(C(=O)c3ccccc3)c1)C2=O	none
CSc1ccc(S(=O)(=O)N(CC(=O)Nc2ccc(C)cc2C)c2ccc(C)cc2)cc1	none
O=C(O)COc1ccc(N2C(=O)c3c(Cl)c(Cl)c(Cl)c(Cl)c3C2=O)cc1	none
C=CCOc1ccc(C=C2C(=O)NC(=O)NC2=O)cc1OC	none

Source: PubChem (Milwaukee Institute for Drug Discovery)
